Reference: ChEMBL document CHEMBL1201862, “PubChem BioAssay data set” (2004)
In all, about 400,000 compounds went through this assay and about 2,100 (0.53%) were called active. Roughly 14% stayed inconclusive and do not appear here. How the calls were made is not given here. The full list was thinned out, with actives kept by preference.

target: Ataxin-2 (Homo sapiens) (UniProt Q99700); experiment: qHTS for Inhibitors of ATXN expression.; assay type: functional
Sequence (Q99700 whole entry): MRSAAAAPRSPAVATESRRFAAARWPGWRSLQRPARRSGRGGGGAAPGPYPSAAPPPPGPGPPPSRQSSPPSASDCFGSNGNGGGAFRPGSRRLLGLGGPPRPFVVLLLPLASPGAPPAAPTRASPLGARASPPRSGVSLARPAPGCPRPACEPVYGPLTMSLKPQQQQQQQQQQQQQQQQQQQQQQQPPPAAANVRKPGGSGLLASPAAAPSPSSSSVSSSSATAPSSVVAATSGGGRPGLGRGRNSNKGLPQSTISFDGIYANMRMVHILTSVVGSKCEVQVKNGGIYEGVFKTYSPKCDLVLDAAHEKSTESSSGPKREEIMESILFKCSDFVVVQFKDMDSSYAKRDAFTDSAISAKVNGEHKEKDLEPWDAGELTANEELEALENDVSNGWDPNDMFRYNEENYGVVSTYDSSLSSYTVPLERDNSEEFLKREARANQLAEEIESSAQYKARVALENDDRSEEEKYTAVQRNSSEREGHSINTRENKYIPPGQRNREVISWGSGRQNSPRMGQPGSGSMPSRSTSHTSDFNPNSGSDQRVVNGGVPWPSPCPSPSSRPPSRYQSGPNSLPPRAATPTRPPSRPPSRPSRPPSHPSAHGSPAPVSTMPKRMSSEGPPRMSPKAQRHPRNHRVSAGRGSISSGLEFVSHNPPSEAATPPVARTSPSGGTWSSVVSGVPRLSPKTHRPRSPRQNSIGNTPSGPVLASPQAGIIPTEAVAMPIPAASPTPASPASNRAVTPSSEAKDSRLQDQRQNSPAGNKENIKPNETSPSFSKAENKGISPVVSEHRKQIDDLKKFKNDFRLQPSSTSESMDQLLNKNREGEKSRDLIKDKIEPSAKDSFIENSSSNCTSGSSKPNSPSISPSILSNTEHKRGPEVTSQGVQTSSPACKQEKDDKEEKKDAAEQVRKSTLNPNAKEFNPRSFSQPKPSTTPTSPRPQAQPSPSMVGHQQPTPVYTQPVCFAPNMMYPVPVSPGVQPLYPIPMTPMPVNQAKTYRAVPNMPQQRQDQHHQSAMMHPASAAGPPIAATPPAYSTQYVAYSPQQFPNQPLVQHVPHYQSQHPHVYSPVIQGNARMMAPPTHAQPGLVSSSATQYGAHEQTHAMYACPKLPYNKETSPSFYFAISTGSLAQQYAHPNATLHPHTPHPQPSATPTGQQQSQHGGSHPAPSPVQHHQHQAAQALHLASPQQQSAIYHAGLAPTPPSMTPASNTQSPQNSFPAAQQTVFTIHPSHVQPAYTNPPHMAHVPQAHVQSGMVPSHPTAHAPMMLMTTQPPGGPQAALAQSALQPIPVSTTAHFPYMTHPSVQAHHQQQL

| SMILES | Potency |
| --- | --- |
| NS(=O)(=O)c1ccc(S(=O)(=O)c2ccccc2)nc1 | inactive |
| Cc1cc(-c2nnc(S)n2/N=C/C(Br)=C/c2ccccc2)[nH]n1 | 14.1 µM (active) |
| COC(=O)c1c(NC(=S)NC(=O)c2ccco2)sc2c1CCCC2 | inactive |
| COc1ccccc1C(=O)Nc1cccc(N2CCC(NCc3cnn(-c4ccccc4)n3)CC2)c1 | 28.2 µM (active) |
| CCCN(CCC)S(=O)(=O)c1ccc(C(=O)Nc2sc3c(c2C(=O)OC)CCN(CC)C3)cc1 | inactive |
| CN(CC(=O)Nc1c(Cl)cccc1Cl)C(=O)C1CC(=O)N(Cc2ccccc2)C1 (configuration not stated) | inactive |
| O=C(C1=C(c2ccccc2)C(=O)c2ccccc2C1=O)c1ccccc1 | 7.08 µM (active) |
| CC(C)NS(=O)(=O)c1ccc(NC(=O)C(C)OC(=O)C2CCC2)cc1 (configuration not stated) | inactive |
| Cc1cc(/C=N/NC(=O)Cn2c3ccccc3c(=O)c3ccccc32)c(C)n1-c1ccc(Cl)cc1 | inactive |
| COc1cc(CCNC2=CC(=O)c3ncccc3C2=O)ccc1O | 16.8 µM (active) |
| O=C1[C@H]2C(c3ccccc3)=NN(c3ccccc3)[C@H]2C(=O)N1c1ccccc1 | inactive |
| FC(F)(F)c1cc(-c2cccs2)nc2cc(-c3cccs3)nn12 | inactive |
| CCOC(=O)/C(=C\c1ccc(Cl)cc1)c1nc(O)c2c(C)c(C)sc2n1 | 39.8 µM (active) |
| CN(C)c1ccc(/C=N/NC(=O)c2nnn(-c3nonc3N)c2COc2ccc(F)cc2)cc1 | inactive |
| c1cc(-c2sc(-c3ccncc3)c(-c3ccncc3)c2-c2ccncc2)ccn1 | inactive |
| O=C(CCl)Nc1cccc2ncccc12 | 31.6 µM (active) |
| CNS(=O)(=O)c1ccc2c3c(cccc13)C(=O)N2C | inactive |
| CCOc1ccc(NC(=O)COC(=O)CNC(=O)c2ccc(-c3ccccc3)cc2)cc1 | inactive |
| C=C1C(=O)C2=CC1CCC(=O)C1(C)CCC(OC(C)=O)C(C)(C)C1CC2O (configuration not stated) | 28.2 µM (active) |
| CC(=O)c1cc2c(cc1NC(=O)CSc1nc3cc(C)ccc3[nH]1)OCO2 | inactive |
| O=C1CSC(=S)N1N=Cc1cccc(OCc2ccccc2)c1 | inactive |

| SMILES | Potency |
| --- | --- |
| C[C@@H]1CCCCO[C@H](CN(C)Cc2ccccc2)[C@@H](C)CN([C@H](C)CO)C(=O)c2cc(NS(=O)(=O)c3ccc(Cl)cc3)ccc2O1 | 35.5 µM (active) |
| COCCCNC(=S)N/N=C/c1ccc(O)cc1O | inactive |
| CSC1=NN(c2ccccc2)CN(c2ccccc2)N1C | inactive |
| CCC(CC)c1nnc(NC(=O)CSCc2c(C)noc2C)s1 | inactive |
| Cc1nnc(Sc2cc(NCCCO)c([N+](=O)[O-])c3nonc23)s1 | 21.2 µM (active) |
| COc1ccc(C(=O)/C=C/c2cn(CC(O)CN3CCc4ccccc43)c3ccccc23)cc1 (configuration not stated) | inactive |
| Cc1nc(Cl)c(C(=O)NCc2ccccc2)c(C)c1Cl | inactive |
| Cc1cc2sc3ccccc3c(=O)c2c(C)c1O | inactive |
| COc1ccc(NC(=O)N(C)[C@H]2C[C@H]3c4[nH]c5ccc(-c6ccc(OC)cc6)cc5c4CCN3C[C@H]2[C@H](C)O)cc1 | 25.1 µM (active) |
| Cc1ccc(-c2cn3nc(-c4ccccc4)c(-c4ccccc4)nc3n2)cc1 | inactive |
| COC(=O)N/N=C/c1cccc(OC(=O)c2ccc3c(c2)OCO3)c1 | inactive |
| COc1cccc(CNC(=O)CCS(=O)(=O)c2ccccc2Cl)c1 | inactive |
| CSc1nnc(N2C(=O)C(O)=C(C(=O)c3ccco3)C2c2ccc(F)cc2)s1 (configuration not stated) | inactive |
| COc1cc(NS(=O)(=O)c2ccc3ccccc3c2)c2ncccc2c1 | inactive |
| COc1cccc(N(CC(=O)N2CCCCCC2)S(C)(=O)=O)c1 | inactive |
| O=C1Nc2cc(C(=O)N3CCC(N4CCCCC4)CC3)ccc2S/C1=C\c1ccccc1 | 39.8 µM (active) |
| CCOC(=O)c1cc2c(=O)n3ccccc3nc2n(Cc2ccco2)/c1=N/C(=O)c1ccccc1OCC | inactive |
| O=c1oc2ccccc2cc1-c1nc2c(s1)CCc1ccccc1-2 | inactive |
| CC(C)(C)OC(=O)NCC(=O)Oc1cc2oc(=O)cc(-c3ccccc3)c2cc1Cl | inactive |
| CCCn1c(N)c(C(=O)CSc2nncs2)c(=O)[nH]c1=O | inactive |
| O=c1oc2cc(O)ccc2cc1S(=O)(=O)c1ccccc1 | inactive |

| SMILES | Potency |
| --- | --- |
| CCCSc1nc2c(c(=O)[nH]c(=O)n2C)n1Cc1ccccc1 | inactive |
| CC1CC1C(=O)OCC(=O)c1c(N)n(C)c(=O)n(C)c1=O (configuration not stated) | inactive |
| O=C(Oc1ccc2ccc(=O)oc2c1)c1ccccc1 | inactive |
| CCOC(=O)c1c(C)oc2c1c(/C=N/CCO)c(O)c1ccccc12 | inactive |
| O=C(CN(C(=O)CNC(=O)c1cccs1)c1ccccc1)NC1CCCCC1 | inactive |
| O=C(Oc1cc2oc(=O)cc(-c3ccccc3)c2cc1Cl)C1CCCCC1 | inactive |
| Cc1cc2nc3c(=O)n(CCc4ccccc4)c(=O)[nH]c3nc2cc1N | inactive |
| COc1ccc(C2=Nc3nc(-c4ccccc4)cn3C(c3ccc(OC)cc3)C2)cc1 (configuration not stated) | inactive |
| CN(C)C(=O)c1coc2nc3ccccc3nc12 | inactive |
| O=C(Cc1cccc2ccccc12)Nc1ccc(Br)cc1C(=O)O | inactive |
| C=CCOc1ccc(/C=N\NC(N)=S)cc1 | 22.4 µM (active) |
| CC1=CC(=C(C#N)c2nc3ccccc3s2)C=C(C)N1CC1CCCO1 (configuration not stated) | inactive |
| O=C(NCc1cccnc1)/C(=C\c1ccc(-c2cccc(Cl)c2)o1)S(=O)(=O)c1ccccc1 | 31.6 µM (active) |
| COc1cc(/C=C2\COC/C(=C\c3ccc(O)c(OC)c3)C2=O)ccc1O | 31.6 µM (active) |
| CCOC(=O)c1sc2nc(C)cc(-c3ccccc3)c2c1N | inactive |
| COCCN(CCOC)c1cc(C)c(C#N)c2nc3ccccc3n12 | inactive |
| C/C(=N\Nc1nc2ccccc2[nH]1)c1ccc(Cl)s1 | inactive |
| O=C(C=Cc1cccnc1)c1ccccc1 | 39.8 µM (active) |
| COc1ccc(C[C@H]2CN3C(=NC[C@@H]3C(C)C)N2CCNC(=O)c2ccc(C)c(Br)c2)cc1 | 20 µM (active) |
| Nc1c(C(=O)NCC2CCCO2)c2nc3ccccc3nc2n1-c1ccccc1 (configuration not stated) | inactive |
